# Screening data from PubChem BioAssay.
# Only some compounds are listed: those with a hit (about 2.4% of all), similar ones and a draw of the others.
# Pf Dd2 growth: inhibitors of Plasmodium falciparum Dd2 growth; P. falciparum Dd2 growth, SYBR Green, 72 h; stronger effect = lower value; activity change, % at 10 µM; 2.3% of 94,000 active; AID 1159554; in the data active means activity change below about -80%; inconclusive means no clear call, values can overlap the other calls
# C diff growth: inhibitors of Clostridium difficile growth | AID 1259249 | growth activity, negative = inhibition, % at 16 µg/mL (by protocol) | 0.25% of 86,000 active | Clostridium difficile clinical isolate growth, OD600, 24 h; stronger effect = lower value;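 active means mean growth activity at or below -80% and every replicate also at or below -80%; inconclusive means mean at or below -80% but some replicate above -80%; inactive means mean growth activity above -80%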;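 further: 0% = DMSO wells and -100% = levofloxacin 16 µg/mL wells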
# * hit, by the source's call; ? = inconclusive; / = no result shown.
SMILES,Pf Dd2 growth,C diff growth
CCC(=O)N(C)C[C@H]1Oc2ncc(-c3ccccc3OC)cc2C(=O)N([C@@H](C)CO)C[C@@H]1C,7,1
CO[C@@H]1CN(C)C(=O)c2ccc(NC(=O)c3ccc(-c4ccccc4)cc3)cc2OC[C@@H](C)NC[C@@H]1C,-86*,53
C[C@H](CO)N1C[C@H](C)[C@H](CN(C)CC2CC2)Oc2ccc(NC(=O)Nc3ccc(C(F)(F)F)cc3)cc2CC1=O,-76,6
COc1ccc2c3c(n(C)c2c1)[C@H](CO)NCC31CCN(Cc2cc(-c3ccccc3)on2)CC1,-91*,-7
C[C@@H]1CN([C@H](C)CO)S(=O)(=O)c2ccc(-c3cccnc3)cc2O[C@@H]1CN(C)C(=O)C1CC1,17,/
CC(C)NC(=O)N(C)C[C@H]1OCCCC[C@@H](C)Oc2ccc(NC(=O)Nc3ccc4c(c3)OCO4)cc2C(=O)N([C@@H](C)CO)C[C@H]1C,-18,3
COc1ccc2c3c([nH]c2c1)[C@@H](CO)N(Cc1ccccc1)CC31CN(S(C)(=O)=O)C1,-67,8
CC=Cc1ccc2n(c1=O)C[C@H]1[C@H](CO)[C@@H](C(=O)NCCC)N(C(=O)c3cccnc3)[C@@H]21 (mixture of isomers),29,-2
COc1ccc2c3c(n(C)c2c1)[C@@H](CO)NCC31CN(Cc2ccc(Cl)cc2)C1,-57,53
CCCN(C)C[C@@H]1OCCCC[C@@H](C)Oc2ccc(NC(=O)Nc3cccc4ccccc34)cc2C(=O)N([C@H](C)CO)C[C@@H]1C,?,-4
COc1ccc2c3c([nH]c2c1)[C@H](CO)N(C(=O)CN(C)C)CC31CCN(CC2CC2)CC1,3,10
C[C@@H]1CN([C@H](C)CO)C(=O)c2c(c3ccccc3n2C)-c2ccccc2CO[C@@H]1CN(C)Cc1cccc(O)c1,-88*,-6
C[C@H]1CCCCO[C@H](CN(C)S(=O)(=O)c2ccc(F)cc2)[C@@H](C)CN([C@@H](C)CO)C(=O)c2cc(NC(=O)Cc3ccccc3)ccc2O1,-89*,/
Cc1ccc(S(=O)(=O)Nc2ccc3c(c2)C(=O)N([C@H](C)CO)C[C@@H](C)[C@@H](CN(C)S(=O)(=O)c2ccc(C)cc2)OCCCC[C@@H](C)O3)cc1,-79,/
O=C(c1cccc(F)c1)N1CC2(C1)[C@H](c1ccccc1)[C@H](CO)N2C(=O)C1CCCC1,5,5
COCC(=O)N1CCC2(CC1)CN(Cc1ccccc1Cl)[C@H](CO)c1[nH]c3cc(OC)ccc3c12,-83*,-3
C[C@H]1CN([C@@H](C)CO)C(=O)c2c(c3ccccc3n2C)-c2ccccc2CO[C@@H]1CN(C)Cc1ccc(-c2ccccc2)cc1,-92*,17
C[C@@H]1CN([C@@H](C)CO)C(=O)c2c(c3ccccc3n2C)-c2ccccc2CO[C@H]1CN(C)C(=O)c1ccc(F)cc1,-52,/
CO[C@@H]1CN(C)C(=O)c2ccc(NC(=O)Nc3cccc(F)c3)cc2OC[C@H](C)NC[C@H]1C,-82*,/
COc1ccccc1S(=O)(=O)N[C@H]1CC[C@H](CCn2cc(C3CCCC3)nn2)O[C@H]1CO,-5,-2
C[C@@H]1CCCCO[C@@H](CN(C)CC2CCCCC2)[C@H](C)CN([C@H](C)CO)C(=O)c2cc(NC(=O)Nc3ccc(C(F)(F)F)cc3)ccc2O1,-81*,-104*
COc1ccccc1C#Cc1ccc2c(c1)[C@H]1[C@H](CCN1C(=O)c1ccccc1)[C@H](CO)N2,-4,2
C[C@@H]1CCCCO[C@@H](CN(C)Cc2ccc3c(c2)OCO3)[C@@H](C)CN([C@@H](C)CO)C(=O)c2cc(NC(=O)Cc3ccccc3)ccc2O1,-55,6
C[C@@H]1CN([C@@H](C)CO)C(=O)c2cccc(NS(=O)(=O)c3cn(C)cn3)c2O[C@H]1CN(C)Cc1ccc(C(F)(F)F)cc1,14,1
O=C(Cc1ccccn1)NCC[C@H]1CC[C@@H](NC(=O)Nc2ccccc2)[C@@H](CO)O1,15,-3
COc1ccc(CN(C)C[C@@H]2Oc3c(NS(=O)(=O)c4ccc(F)cc4)cccc3C(=O)N([C@@H](C)CO)C[C@H]2C)cc1,11,-4
CO[C@@H]1CN(C)C(=O)c2cc(NC(=O)c3ccno3)ccc2OC[C@@H](C)N(S(C)(=O)=O)C[C@H]1C,8,/
OC[C@@H]1Nc2ccc(C#Cc3cccc(F)c3)cc2[C@H]2NCC[C@@H]12,-88*,-13
Cc1ccccc1-c1ccc(C2[C@@H]3CN(Cc4cncnc4)C[C@H]2N3)cc1 (stereo not given in full),-10,-7
C/C=C/c1ccc2c(c1)O[C@H](CN(C)C(=O)C1CC1)[C@@H](C)CN([C@H](C)CO)S2(=O)=O,17,-3
